Sampled rows, rich in hits. Any-hit rate of the full collection: about 2%.
Y pestis TopoI – Y. pestis Topo-I inhibition via cleavage products; AID 504884; Y. pestis Topo-I cleavage product accumulation, plate reader; 0.064% of 360,000 active; activity, % at 10 µM; in the data active means activity above about 50%, passing the limit was not always enough; inconclusive means no clear call, values can overlap the other calls
PrPC surface inh – inhibitors of human cell surface prion protein PrPC; TR-FRET read-out; inhibition, % at 13.8 µM; 0.43% of 370,000 active; AID 720596; in the data active means inhibition above about 24%; further: 0% = median of the test wells and 100% = reference compound wells
BJeLR lethal – kills HRASV12-expressing BJeLR cells; inhibition, % (no concentration beside the values); 0.17% of 300,000 active; AID 1554; BJeLR (HRASV12) viability, CellTiter-Glo ATP luminescence, 48 h; in the data active means inhibition above about 50%; inconclusive means no clear call, values can overlap the other calls
PrP UTR inh – inhibition of PrP 5' UTR reporter expression; cell-based PrP 5' UTR mRNA reporter, plate reader; inhibition, % (test concentration not listed); 0.35% of 340,000 active; AID 488862; in the data active means inhibition above about 52%; further: 0 = median of the neutral control wells
PfHsp40 rescue – rescue of PfHsp40-mediated yeast toxicity; AID 504582; growth rescue, % at 12.5 µM; 0.68% of 340,000 active; S. cerevisiae expressing PfHsp40, growth rescue, ATP luminescence; in the data active means growth rescue above about 28%, passing the limit was not always enough; inconclusive means no clear call, values can overlap the other calls;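 further: yeast W303a lacking pdr1 and pdr3 grown in galactose medium; growth measured after three days at 30 °C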
CCHF vOTU inh – blocks the CCHF virus ovarian tumor domain protease. CCHFV vOTU protease, Pep-AMC fluorescence. inhibition, % at 11.5 µM. 0.55% of 370,000 active; in the data active means inhibition above about 30%; further: 0% = vehicle wells with enzyme and 100% = no enzyme wells
PrP UTR cherry – prion 5' UTR mRNA inhibition, cherry-pick retest | shares compounds with PrP UTR inh | cell-based prion protein 5' UTR reporter, plate reader | inhibition, % at 2.5 µM | 48% of 1,100 active | AID 504592; in the data active means inhibition above about 54%; inconclusive means no clear call, values can overlap the other calls
* = called active by the depositor; ? = inconclusive; / = no result shown.

SMILES	Y pestis TopoI	PrPC surface inh	BJeLR lethal	PrP UTR inh	PfHsp40 rescue	CCHF vOTU inh	PrP UTR cherry
CCN1C/C(=C\c2cccc([N+](=O)[O-])c2)C(=O)/C(=C/c2cccc([N+](=O)[O-])c2)C1	-5	0	/	63*	-2	24	61*
O=C(Nc1nnc(C2CC2)o1)c1ccc(S(=O)(=O)N2CCCCC2)cc1	-1	0	11	-20	0	-4	/
O=[N+]([O-])c1ccc(O)c(/C=N/Nc2ccccn2)c1	6	-11	22	54*	308*	13	58*
Cc1ccc(NC(=O)/C=C/c2ccco2)nc1	1	-11	44	70*	1	1	84*
Cc1ccc(-c2cc(N)n[nH]2)cc1	-1	5	-4	-22	-1	7	/
Cc1ccc(S(=O)(=O)N(C)c2c(C)ccc(S(=O)(=O)NC(C)(C)C)c2C)cc1	3	-1	5	82*	0	21	-39
COC(=O)Cc1nnn2c1CC(OC)c1ccccc1-2 (stereo not drawn)	/	8	/	/	/	10	/
O=C(NC1CCCCC1)N1CCN(c2ccccc2)CC1	-5	1	0	67*	-1	2	-36
N#CC1=C(N)Oc2c(ccc3ccccc23)C1c1ccsc1 (stereo not drawn)	6	0	39	77*	-1	-2	88*
COc1cc(-c2cc(=O)c3ccc(O)cc3o2)cc(OC)c1OC	-4	-6	/	/	/	-1	/
CC(C)Nc1nnc(SCC(=O)c2c(N)n(Cc3ccccc3)c(=O)n(C)c2=O)s1	15	-5	-3	60*	0	6	-7
Cc1cc(C2=NNC(=NC3CC3)SC2)c(C)n1-c1ccccc1F	1	7	22	94*	-2	21	96*
Cc1ccc(-c2cc3c(N=O)c4ccccc4c-3n[nH]2)cc1	-4	-7	70*	79*	-1	11	81*
NNC(=S)NC1CCCCC1	-4	6	-15	80*	1	12	-18
C=CC[C@H]1c2ccccc2[C@H]2N3N=Cc4ccccc4[C@H]3[C@H](CCCC)C(=O)N2N1C(=O)NCc1ccccc1	/	7	/	/	/	5	/
COc1ccccc1NC1=C(N2CCCCC2)C(=O)c2ccccc2C1=O	-17	/	23	-4	12	/	/
CN1/C(=C\C=O)C(C)(C)c2ccccc21	4	3	-26	-14	0	15	/
CCCC1=Nc2cc(C(=O)NCCCOCC)ccc2Sc2ccccc21	32	2	39	58*	0	20	84*
CC(=O)O[C@H]1C(=O)[C@@]2(C)C([C@H](OC(=O)c3ccccc3)[C@]3(O)C[C@H](OC(=O)[C@H](O)[C@@H](NC(=O)c4ccccc4)c4ccccc4)C(C)=C1C3(C)C)[C@]1(OC(C)=O)CO[C@@H]1C[C@H]2O (stereo partly drawn)	33	19	31	56*	1	-5	68*
O=C(Nc1ccc2nc3n(c(=O)c2c1)CCCCC3)c1cc([N+](=O)[O-])ccc1F	3	-26	8	-5	1	8	/
Cc1ccc(-c2cc(C(=O)N/N=C/c3c(C)nn(-c4ccccc4)c3C)[nH]n2)cc1	-8	22	42	70*	1	7	88*
O=S1(=O)CC2c3ccc(F)cc3CN2CN1Cc1ccccc1 (stereo not drawn)	/	2	/	/	/	-3	/
Cc1cc(/C=C2\SC(=S)N(C)C2=O)c(C)n1-c1ccc(O)cc1	-28	-9	2	76*	450*	21	77*
CC(C)(C)c1ccc(-c2cc(N)n[nH]2)cc1	0	-1	3	64*	0	6	?
CCN1C=CC(=C2C(=O)c3ccccc3C2=O)C=C1	2	-38	30	88*	0	3	91*
SMILES	Y pestis TopoI	PrPC surface inh	BJeLR lethal	PrP UTR inh	PfHsp40 rescue	CCHF vOTU inh	PrP UTR cherry
CC1(C(=O)O)CC12c1ccccc1-c1ccccc12 (stereo not drawn)	3	-6	/	62*	4	6	-22
Cc1cccc(CN2[C@@H](C)[C@H](c3ccccc3)Oc3cc(Br)ccc3S2(=O)=O)c1	/	1	/	/	/	-4	/
CCOC(=O)N1CCC(Nc2c(-c3ccc(C)c(C)c3)c(=O)c2=O)CC1	1	-10	-1	73*	-1	7	-8
COc1ccccc1C(=O)N1CCC(Oc2cccnc2)CC1	/	7	/	/	/	3	/
CC(C)c1ccccc1NC(=S)N1CCN(S(=O)(=O)c2cccs2)CC1	-7	-3	-3	87*	-1	-5	-7
CC(C)C(=O)N[C@H]1[C@H](O)CCC[C@@]12C(=O)N(Cc1ccccc1)c1ccccc12	/	7	/	/	/	8	/
COC(=O)[C@]12C[C@H](CC(=O)NCc3cccc4ccccc34)C(=O)N(Cc3ccccc3)C1=C[C@H](COCc1ccccc1)O[C@@H]2C	/	-2	/	/	/	6	/
CCOc1ccc(C(=O)NC(=S)Nc2cccc(S(=O)(=O)NC3=NCCC3)c2)cc1	38	8	23	54*	0	-7	?
COc1ccccc1NC(=S)N(Cc1ccccc1)Cc1cccs1	0	-5	-14	67*	0	-8	-24
CCOC(=O)c1cnc(Nc2nc3ccccc3o2)nc1C	3	-9	36	65*	-3	-10	70*
CC1CN(C(=O)[C@@H]2CCCN2S(=O)(=O)c2ccc(Cl)cc2)CC(C)O1 (stereo partly drawn)	4	1	/	85*	2	12	-12
COC(=O)C1=C(C)N(C)C(=NCc2ccc3c(c2)OCO3)NC1c1ccc(C(F)(F)F)cc1 (stereo not drawn)	/	-1	/	/	/	8	/
c1ccc(C(c2nnnn2Cc2ccco2)N2CCN(c3nc4ccccc4s3)CC2)cc1 (stereo not drawn)	-1	2	5	-8	2	1	/
C=CCCC1(CC(C)C)C(=O)NC(=S)NC1=O	0	-6	/	91*	-1	12	-3
COC(=O)c1ccccc1NC(=O)Cn1c(-c2nonc2N)nc2ccccc21	16	/	18	70*	0	/	91*
COC(=O)CSc1cnc2ccccc2n1	-3	-2	3	-7	0	14	/
CC1CCN(C(=O)/C(=C\c2cccs2)NC(=O)c2ccccc2)CC1	8	-2	/	59*	-1	6	-10
COc1ccc(C(=O)c2cc([N+](=O)[O-])ccc2N2CCOCC2)cc1	-6	-11	59*	83*	0	-5	80*
O=C(Nc1nc2cc3c(cc2s1)OCCO3)c1ccco1	-2	1	7	78*	1	23	81*
O=C(NCC1COCCO1)C1CCN(S(=O)(=O)c2ccc(Br)s2)CC1 (stereo not drawn)	/	-2	/	/	/	-6	/
CCn1c(=O)n(CC(=O)N2CCC(C)CC2)c(=O)c2ccccc21	/	1	/	/	/	-1	/

Compound activity: PubChem, several laboratories
